The list is not random: actives were taken first. Their share in the collection is about 3.3%.
SMARCA2 act: activators of SMARCA2 function | hit rate 1% among 370,000 | activation, % at 9.1 µM | AID 652017 | MG213 cells, MMTV-luciferase reporter, dexamethasone, overnight; in the data active means activation above about 7.8%;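 further: 0% = vehicle wells and 100% = reference activator wells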
esBAF inh: blocks esBAF chromatin remodeling in mouse ES cells; reporter increase, % at 12.5 µM; hit rate 2% among 350,000; Bmi1-luciferase knock-in reporter, 24 h; 100% = twice the neutral-well signal; AID 602393; in the data active means activation above about 40%; inconclusive means no clear call, values can overlap the other calls;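 further: 0% = median of the plate's neutral control wells and 100% = double that signal; a rise in the Bmi1 reporter signal indicates esBAF inhibition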
697 NFkB inh: lowers PMA/ionomycin-induced NF-kB signal in 697 B cells; inhibition, % at 4 µM; AID 435022; 697 B-cell NF-kB luciferase reporter, 16 h; hit rate 0.33% among 330,000; in the data active means inhibition above about 35%
Jurkat NFkB inh: lowers PMA/ionomycin-induced NF-kB signal in Jurkat cells; PMA/ionomycin-induced NF-kB luciferase reporter, luminescence; inhibition, % at 4 µM; hit rate 0.53% among 330,000; in the data active means inhibition above about 50%
Gli-Sufu antag: blocks Gli-Sufu signaling in a luciferase reporter; hit rate 0.74% among 340,000; inhibition, % at 5 µM; Sufu-KO-LIGHT fibroblasts, Gli luciferase reporter luminescence;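 active means inhibition above about 55%, limit read from the data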;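 further: 0% = DMSO-treated cells and 100% = wells with medium but no cells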
Jurkat NFkB conf: inhibitors of the PMA/ionomycin-induced NF-kB reporter in Jurkat cells, retest; shares compounds with Jurkat NFkB inh; Jurkat NF-kB luciferase, 16 h; inhibition, % at 4 µM; hit rate 27% among 2,700; AID 435020;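 active means inhibition reaching about 45% at 4 µM in either replicate, limit read from the data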;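 further: plate controls were PMA/ionomycin stimulated DMSO wells for no effect and unstimulated DMSO wells for full effect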
697 NFkB conf: inhibitors of the PMA/ionomycin-induced NF-kB reporter in 697 B cells, retest | shares compounds with 697 NFkB inh | 697 B-cell NF-kB luciferase, 16 h | inhibition, % at 4 µM | hit rate 35% among 2,000 | AID 449746; in the data active means inhibition mostly above about 28%, no sharp cut-off; inactive means mostly below about 22%
An asterisk follows results filed as active; i = inactive; ? = inconclusive; nt = not tested or not shown.

SMILES	SMARCA2 act	esBAF inh	697 NFkB inh	Jurkat NFkB inh	Gli-Sufu antag	Jurkat NFkB conf	697 NFkB conf
Fc1ccc(NC(=S)N2CCCN(c3ccc(C(F)(F)F)cn3)CC2)c(F)c1	-5.4	-21.8	54.2*	65.8*	14.4	19.1	8.2
O=C(c1cc(-c2ccc(Cl)cc2Cl)on1)N1CCOCC1	0.9	-49.2	-293.4	-122.8	-125.6	nt	-186.1
Cc1ccoc1C(=O)Nc1ccc2ccccc2c1	-1.1	-37.2	-444.5	-210.9	-179.2	-122.1	-388.1
CCN1/C(=C/c2ccc3cc(C)ccc3[n+]2CC)Sc2ccccc21	-7.2	nt	85.5*	95.8*	88.7*	69.2*	48.6*
Cc1cccnc1Nc1nc(-c2ccccn2)cs1	4.7	-17.1	-346.7	81.0*	-7.6	8.3	-174.7
CCC(C)NC(=O)c1cc2cc3ccc(OC)cc3nc2s1 (stereo not given)	2.6	-11.2	-274.5	-213.7	-132.6	-112.3	-187.4
COc1ccc(NC(=O)Nc2ccc3c(c2)C(=O)N([C@H](C)CO)C[C@@H](C)[C@@H](CN(C)S(C)(=O)=O)O3)cc1	nt	-7.7	nt	nt	nt	nt	nt
Cc1c(C(=O)OCCOc2ccccc2)[nH]c2c1C(=O)CCC2	1.7	-46.6	-330.8	-83.2	-70.8	nt	-379.9
COc1cc2sc3ccc(C#CC4(O)CCCCC4)cc3c(=O)c2cc1OC	7.8*	20.5	-332.0	-297.5	-11.5	-86.0	-410.6
Cc1ccccc1-c1cnc2c(c1)C(=O)N([C@@H](C)CO)C[C@@H](C)[C@H](CN(C)C(=O)c1ccccc1)O2	nt	7.0	nt	nt	nt	nt	nt
O=S1(=O)C=C(Sc2nc3ccccc3s2)c2ccccc21	nt	nt	-476.8	96.8*	24.1	92.3*	i
Cc1cnc(NC(=O)COc2cccc3c2OC(C)(C)C3)s1	-3.3	nt	i	-60.2	-5.6	nt	i
COc1ccc(/C=C2\SC(=O)N(CCCC(=O)Nc3cc(Cl)ccc3C(=O)O)C2=O)cc1	-10.8	nt	91.8*	72.5*	73.9*	83.0*	89.8*
CC(=Nc1ccccc1)c1sc2ccccc2c1O	1.6	?	-251.1	-158.2	-89.4	-17.0	-22.6
Cc1ccc(N/C=C/C(=O)c2cccs2)cc1C	5.1	nt	-259.5	-187.6	-126.6	-128.1	-158.8
c1cc2c(cc1C1=NNC(=NC3CC3)SC1)OCCO2	-5.7	-83.9	57.1*	60.5*	77.1*	78.3*	24.2
COc1ccc(O)c(/C=N/NC(=O)c2ccc(N3CCCC3=O)cc2)c1	-2.0	6.9	i	22.7	-0.5	nt	-172.9
CN1/C(=C\C(=O)C[n+]2ccc3ccccc3c2)C(C)(C)c2ccccc21	-7.0	nt	49.4*	83.4*	34.0	78.6*	-2.7
Fc1ccccc1OCCSc1nnnn1-c1ccccc1	3.6	-21.5	-159.6	-174.4	-89.2	-139.2	nt
COc1ccccc1OC(C)C(=O)Nc1nc(-c2ccc(S(=O)(=O)N3CCOCC3)cc2)cs1 (stereo not given)	-1.8	2.6	-48.9	-8.2	19.2	nt	nt
O=C(Nc1ccc(C#Cc2ccccc2)cc1)C1CC1	0.8	?	i	-276.7	-98.3	-141.3	i
CO[C@@H]1CN(C)C(=O)c2cc(NS(C)(=O)=O)ccc2OC[C@H](C)N(CC2CC2)C[C@H]1C	nt	2.6	nt	nt	nt	nt	nt
Cc1ccc(-n2nnc(-c3cccnc3Cl)n2)cc1	7.4	-8.1	-227.5	-172.7	-124.2	-86.2	nt
Cc1ccc(S(=O)(=O)N(C)C[C@H]2OCCCC[C@@H](C)Oc3ccc(NS(=O)(=O)c4c(C)noc4C)cc3C(=O)N([C@@H](C)CO)C[C@H]2C)cc1	nt	2.5	nt	nt	nt	nt	nt
COc1cccc2c1C(=O)c1c(O)c3c(c(O)c1C2=O)C[C@@](O)(C(=O)CO)C[C@@H]3O[C@H]1C[C@H](N)[C@@H](O)[C@H](C)O1	nt	-83.3	86.5*	94.0*	67.9*	89.9*	92.2*
SMILES	SMARCA2 act	esBAF inh	697 NFkB inh	Jurkat NFkB inh	Gli-Sufu antag	Jurkat NFkB conf	697 NFkB conf
CC(=O)c1csc(COc2ccc(Cl)cc2)n1	5.9	32.2	-371.5	-109.6	-71.7	nt	-209.7
Cc1cc(C)cc(NC(=O)[C@H](Cc2c[nH]c3ccccc23)NC(=O)[C@@H]2Cc3ccccc3CN2)c1	-0.6	10.4	-17.1	-9.6	-25.5	nt	nt
Cc1cc(C2=NNC(=NC3CC3)SC2)c(C)n1-c1ccccc1F	-8.0	nt	39.2*	78.8*	92.8*	74.4*	48.0*
c1ccc2oc(-c3csc(N4CCOCC4)n3)cc2c1	4.3	-14.2	-216.4	-221.5	-100.8	-23.1	nt
Cc1nc(SCC(=O)Nc2nccs2)c(C#N)c(C)c1C	-2.2	-65.6	-204.6	24.1	-0.8	nt	nt
Cn1c(CNc2ccc(O)cc2)nc2ccccc21	-0.4	34.4	-26.9	-8.7	-4.1	nt	nt
C#CCn1c(S(=O)(=O)Cc2ccc(C)cc2)nc(-c2ccccc2)c1-c1ccccc1	-0.9	-12.9	i	-113.7	38.9	nt	i
Nc1c2c(nc3sc4c(c13)CCCCC4)CCCCC2	3.0	nt	-259.7	-177.2	-90.0	-97.6	-203.5
Cc1ccc(-n2ncc3c(SCc4ccccn4)ncnc32)c(C)c1	-0.7	nt	i	-78.0	-2.4	nt	i
O=C(N[C@H]1CC[C@H](CCn2cc(-c3ccccn3)nn2)O[C@H]1CO)c1ccc(F)cc1	nt	-1.3	nt	nt	nt	nt	nt
CCOc1cccc(C(=O)Nc2ccc3ccccc3c2)c1	0.3	-30.2	-449.2	-185.0	-112.6	-144.9	-489.6
O=C(NCCc1ccccc1F)c1ccc2c(c1)OCCO2	-10.1	-83.4	55.4*	76.3*	69.0*	81.8*	39.2*
NC1=NC[C@H](Cc2ccc(O)cc2)N1CCCCC1CCCCC1	-3.1	-10.0	40.6*	79.0*	59.4*	49.8*	40.4*
CN1C[C@H]2[C@@H](c3ccccc31)[C@H](CO)N2C(=O)C1CCCC1	nt	4.4	nt	nt	nt	nt	nt
CC(=O)/C(C#N)=C1\NC(=O)C(Cc2ccccc2)S1 (stereo not given)	-2.2	nt	i	-2.7	22.2	nt	i
Fc1ccc(-c2csc(Nc3ccccn3)n2)cc1	0.4	31.6	-263.7	-169.4	1.2	-74.4	-215.6
O=C(NCC[C@@H]1CC[C@H](NC(=O)C2CC2)[C@H](CO)O1)Nc1ccc(C(F)(F)F)cc1	nt	-1.7	nt	nt	nt	nt	nt
Cc1cc2nc(-c3ccc(SCC(=O)Nc4ccc(S(=O)(=O)NC5CC5)cc4)nc3)[nH]c2cc1C	2.5	nt	-153.9	-180.6	-66.4	-140.8	nt
Cc1c(C(C)(C)C)sc(=NC(=O)c2ccccc2O)n1C	6.2	16.6	-225.5	-192.9	-86.8	-113.4	nt
O=C(Nc1nc2ccccc2[nH]1)c1ccccc1	5.2	nt	-291.7	-163.1	7.4	-60.9	-179.3
CCOC(=O)c1sc2nc3c(cc2c1N)COC(C(C)C)C3 (stereo not given)	1.1	nt	-431.4	-253.8	-64.7	-70.9	-347.6

High-throughput results from PubChem.
